High-throughput results deposited in PubChem BioAssay by National Center for Advancing Translational Sciences (NCATS).
Lassa entry inh: blocks Lassa virus binding to or entry into cells. Lassa virus pseudotype entry inhibition, cell reporter. Potency, µM (series often up to 37.9 µM), for inactives: at the top dose activity change, negative = inhibition, actives largely listed as inhibitors. 300,000 compounds, 1.2% hits; calls by dose curve; tested in HEK293 cells; note: nearly all actives have a fitted effect of over 50% in size
FMDV antiviral: foot and mouth disease virus antiviral activity. FMDV antiviral cell-based qHTS. Potency, µM (doses to about 57.9 µM), without a hit: top-dose activity change, negative = inhibition, hits mostly inhibitors. 410,000 compounds, 1.2% hits. AID 1159524; calls by dose curve; tested in HEK293T cells; note: read-out not given here; nearly all actives have a fitted effect of over 45% in size
Marburg entry inh: blocks Marburg virus binding to or entry into cells; Marburg virus pseudotyped entry inhibition, cell reporter; Potency, µM (doses to about 37.8 µM), inactives show at the top dose activity change, negative = inhibition, usual class: inhibitors; 300,000 compounds, 1.8% hits; calls by dose curve; tested in HEK293 cells
HCV inhibitor: inhibitors of hepatitis C virus infection | Huh7.5.1 HCVcc-Cre infection, luciferase reporter, 44 h | Potency, µM (series often up to 41.8 µM), without a hit: at the top dose activity change, negative = inhibition, most hits filed as inhibitors | 340,000 compounds, 3.4% hits | AID 651820; active = well fitted inhibition curve with a large enough effect; inconclusive = small, poorly fitted or top-dose-only effect, or another doubt; inactive = no such curve, though single readings can be large or run the other way
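Antiviral activity was scored by luciferase reporter output from cells infected with HCVcc-Cre (~0.5 moi) in presence of compound, 44 h infection period, cells seeded 1,000/well 4 h prior.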
Vaccinia mCherry: vaccinia inhibition (mCherry reporter); Vaccinia virus mCherry reporter infection, fluorescence; Potency, µM (titrated, usually from 36.5 µM), inactives show at the top dose activity change, negative = inhibition, actives largely listed as inhibitors; 310,000 compounds, 0.63% hits; AID 720579; calls by dose curve; tested in A549 cells; note: nearly all actives have a fitted effect of over 35% in size
Vaccinia Venus: inhibitors of vaccinia virus (Venus reporter). Vaccinia virus Venus reporter expression, fluorescence. Potency, µM (doses to about 36.5 µM), for inactives: at the top dose activity change, negative = inhibition, hits mostly inhibitors. 330,000 compounds, 0.46% hits. AID 720580; calls by dose curve; tested in A549 cells; note: nearly all actives have a fitted effect of over 30% in size
* = called active by the depositor; [ ] = remark or other dose. Hits are enriched below; roughly 5.3% of the tested compounds scored in any of these assays. % is set by controls: 0 for no effect and ±100 for the full control effect; potency is the fitted concentration of half-maximal effect.

C=CCOc1ccc(CN(C)C(=O)CNC(=O)c2ccc(-c3ccccc3)cc2)cc1 was read as Lassa entry inh inconclusive, FMDV antiviral 13µM*, Marburg entry inh inconclusive, HCV inhibitor 11µM*, Vaccinia mCherry inactive and Vaccinia Venus -30%.
`O=C(c1ccc(Cl)cc1)C1CCCN(Cc2cnn(-c3ccccc3)c2)C1` (stereo not given) gave Lassa entry inh -26%, FMDV antiviral -26%, Marburg entry inh 5.6µM*, HCV inhibitor 22µM*, Vaccinia mCherry -26% and Vaccinia Venus -19%.
For COc1cc2c(c(OC)c1OC)C(c1ccccc1)(c1ccccc1)CC2NC(=O)C(F)(F)F (stereo not given) the results were Marburg entry inh -10%[14.2 µM].
O=C(Nc1nc(-c2cccs2)cs1)c1ccc(S(=O)(=O)N2CCCCC2)cc1 was read as FMDV antiviral 16µM*, Marburg entry inh -3%, HCV inhibitor 18µM*, Vaccinia mCherry inconclusive and Vaccinia Venus inconclusive.
`CC1(C)Cc2c(sc3ncnc(NNC(=S)NCc4ccccc4)c23)CO1` gave Lassa entry inh 0.12µM*, FMDV antiviral -4%, Marburg entry inh inconclusive, HCV inhibitor inconclusive, Vaccinia mCherry -10% and Vaccinia Venus -30%.
`Cc1ccc(C(C#N)c2ccc(C(=O)c3ccc(F)cc3)cc2)cc1` (stereo not given) gave Lassa entry inh 10µM*, FMDV antiviral -22%, Marburg entry inh inconclusive, HCV inhibitor inconclusive, Vaccinia mCherry -15%[1.46 µM] and Vaccinia Venus inconclusive.
`CCc1ccc2c(CN3CCN(Cc4ccccc4)CC3)cc(=O)oc2c1` gave Lassa entry inh 1%, FMDV antiviral 0%, Marburg entry inh -3%[46.1 µM], HCV inhibitor inconclusive, Vaccinia mCherry 55% and Vaccinia Venus -17%.
For COc1ccc(-n2c(CNC(=O)c3ccccc3C(F)(F)F)nnc2SC)cc1 the results were FMDV antiviral -9%, Vaccinia mCherry -3% and Vaccinia Venus 3%.
CCC(CO)N=CC1=C(O)CC(c2ccccc2)CC1=O (stereo not given) was read as Lassa entry inh -17%, FMDV antiviral -11%, Marburg entry inh -8%, HCV inhibitor inconclusive, Vaccinia mCherry inactive and Vaccinia Venus -12%.
For COc1ccccc1CNC(=O)C(Cc1c[nH]c2ccccc12)NC(=O)OCc1ccccc1 (stereo not given) the results were Lassa entry inh 4.5µM*, FMDV antiviral -25%, Marburg entry inh inconclusive, HCV inhibitor inconclusive, Vaccinia mCherry -28% and Vaccinia Venus -26%.
For Cc1nc(Nc2cnc(/C=C/c3cc(C(=O)Nc4cccc(C(F)(F)F)c4)ccc3C)cn2)cc(N2CCNCC2)n1 the results were FMDV antiviral -36%, HCV inhibitor -9%[8.37 µM], Vaccinia mCherry inconclusive and Vaccinia Venus 10µM*.
COC(=O)C1=C(C)N(Cc2ccccc2)C(=NCC2CC2)NC1c1ccccc1 (stereo not given) was read as Marburg entry inh -1%[14.2 µM].
CC(C)c1ccccc1NC(=O)Nc1nnc([C@H]2C[C@H](O)[C@@H](CO)O2)s1 was read as FMDV antiviral -7%, Vaccinia mCherry 34% and Vaccinia Venus -5%.
Screening CCOC(=O)C1CCN(C(=O)c2c(C)oc3c2C(=O)c2ccccc2C3=O)CC1 returned Lassa entry inh inconclusive, FMDV antiviral 28µM*, Marburg entry inh -36%, HCV inhibitor -13%, Vaccinia mCherry 14µM* and Vaccinia Venus 14µM*.
`COc1ccc(OC)c(NC(=O)c2nc(S(=O)(=O)Cc3ccccc3)ncc2Cl)c1` gave Lassa entry inh inconclusive, FMDV antiviral 7.1µM*, Marburg entry inh inconclusive, HCV inhibitor inconclusive, Vaccinia mCherry -1% and Vaccinia Venus -8%.
`CCNC(=O)NC(=O)COC(=O)c1ccccc1SCC(=O)NC(=O)NCC` gave Lassa entry inh inconclusive, FMDV antiviral -73%, Marburg entry inh 14µM*, HCV inhibitor 4%, Vaccinia mCherry -15% and Vaccinia Venus -12%.
CCC(CC)C(=O)c1c[nH]c(C(=O)NCc2cccs2)c1 was read as Lassa entry inh 2.5µM*, FMDV antiviral 12%, Marburg entry inh -13%[46.1 µM], HCV inhibitor -29%, Vaccinia mCherry inactive and Vaccinia Venus -7%.
For CCc1c(C)sc(NC(=O)C2CC2c2ccccc2)c1C(N)=O (stereo not given) the results were Lassa entry inh 2.9µM*, FMDV antiviral 9%, Marburg entry inh 3.3µM* and HCV inhibitor inconclusive.
Nc1nc(CN2CCN(Cc3ccccc3)CC2)nc(Nc2ccc3c(c2)OCCO3)n1 was read as Lassa entry inh -4%, FMDV antiviral -13%, Marburg entry inh 9% and HCV inhibitor -16%.
Cc1cccc(N2CCN(C(=O)C3CCC(CNS(=O)(=O)c4ccc(Br)s4)CC3)CC2)c1C (stereo not given) was read as Lassa entry inh 12%[46.1 µM], FMDV antiviral inconclusive, Marburg entry inh -14%[46.1 µM], Vaccinia mCherry -9% and Vaccinia Venus -6%.
Screening CCC(=O)NC(/C=C/c1ccccc1)c1cc([N+](=O)[O-])c2cccnc2c1O (stereo not given) returned HCV inhibitor 0%.
Screening C/C=C(/C)C(=O)O[C@H]1C(C)=C2[C@H]([C@@H]1OC(=O)CCCCCCC)[C@@](C)(OC(C)=O)C[C@H](OC(=O)CCC)[C@@]1(O)[C@H]2OC(=O)[C@@]1(C)O returned Lassa entry inh 0.33µM*, FMDV antiviral 1%[39.8 µM], Marburg entry inh 0.15µM*, Vaccinia mCherry -2%[20.9 µM] and Vaccinia Venus -12%[20.9 µM].
For Cc1cc(C(=O)NCCCN2CCOCC2)n(-c2ccccc2)n1 the results were FMDV antiviral -18%, HCV inhibitor 7%, Vaccinia mCherry inactive and Vaccinia Venus -5%.
Screening Cc1cc(N/N=C/c2ccccc2F)nc(NCc2ccccc2)n1 returned Lassa entry inh 2%, FMDV antiviral -10%, Marburg entry inh inconclusive, HCV inhibitor inconclusive, Vaccinia mCherry -2% and Vaccinia Venus -17%.
For CC(=O)N1c2ccc(S(=O)(=O)N3CCC(C(=O)NCCc4ccc(Cl)cc4)CC3)cc2CC1C (stereo not given) the results were Lassa entry inh inconclusive, FMDV antiviral inconclusive, Marburg entry inh inconclusive, HCV inhibitor 10µM*, Vaccinia mCherry 0% and Vaccinia Venus -23%.
COc1ccc(NC(=O)c2ccco2)cc1NC(=O)c1ccco1 was read as Lassa entry inh -2%, FMDV antiviral -15%, Marburg entry inh inconclusive, HCV inhibitor -22%, Vaccinia mCherry -12% and Vaccinia Venus -5%.
`CCOC(=O)c1cc2c(C)n(-c3ccc(C)cc3)c(C)c2ccc1=O` gave Lassa entry inh inconclusive, FMDV antiviral -37%, Marburg entry inh 26µM* and HCV inhibitor 11µM*.
`CCn1c2ccccc2c2cc(NC(=O)CSc3nnc(-c4cccc(OC)c4)n3N)ccc21` gave Lassa entry inh -26%, FMDV antiviral -27%, Marburg entry inh inconclusive and HCV inhibitor 8.9µM*.
`O=C(Cc1sc(-c2ccccc2Cl)nc1-c1ccccc1)Nc1ccc(F)cc1` gave Lassa entry inh -29%, FMDV antiviral -7%, Marburg entry inh inconclusive, HCV inhibitor 7.9µM* and Vaccinia Venus 2%.
For Nc1cccc(O)c1 the results were FMDV antiviral -13%, HCV inhibitor 14%, Vaccinia mCherry -23% and Vaccinia Venus -16%.
For Cc1ccc(/C=C2\C(=O)NC(=O)N(CCc3ccc(F)cc3)C2=O)o1 the results were FMDV antiviral 22µM*, Marburg entry inh 1% and HCV inhibitor 9%.
